Reference: publication PMC7862700, “An all-to-all approach to the identification of sequence-specific readers for epigenetic DNA modifications on cytosine”

These sequences were tested against T1, SPDEF (Homo sapiens, UniProt O95238 1-335) (assay: DAPPL (digital affinity profiling via proximity ligation, sequencing); 10 mM Tris-HCl pH 7.5, 50 mM NaCl, 1 mM DTT, 4% glycerol, room temperature, 30 min; GST-TFs on glutathione beads, 16-mer random dsDNA library, 0.1% formaldehyde crosslink after washing; high values mean tight binding). Conditions: protein: recombinant; tags: N-terminal GST; dsDNA, one strand shown.
T1 sequence: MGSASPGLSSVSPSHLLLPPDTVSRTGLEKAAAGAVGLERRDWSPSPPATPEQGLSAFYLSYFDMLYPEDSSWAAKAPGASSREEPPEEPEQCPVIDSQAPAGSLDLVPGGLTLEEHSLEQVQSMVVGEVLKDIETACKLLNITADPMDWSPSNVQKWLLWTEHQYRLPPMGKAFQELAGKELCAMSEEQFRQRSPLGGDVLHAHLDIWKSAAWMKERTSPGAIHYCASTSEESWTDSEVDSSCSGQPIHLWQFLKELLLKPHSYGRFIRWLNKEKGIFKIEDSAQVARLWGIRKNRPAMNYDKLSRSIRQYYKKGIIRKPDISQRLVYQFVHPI
In short: (§1)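 Yeast served to express human transcription factors as GST fusions, which were then captured on glutathione beads and labelled with DNA barcodes. Pooled with a tag-only sample, they were incubated with 200 nmole of a 16-mer random double-stranded DNA library for 30 min at room temperature in Tris/NaCl/DTT/glycerol buffer, washed, crosslinked with 0.1% formaldehyde, ligated by proximity, amplified by PCR and sequenced. Dividing each hexamer's read frequency for a factor by its frequency for the tag-only sample gives the binding signal.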

Sequence | binding signal
AATTTC | 1.59 fold enrichment (6-mer frequency, TF over GST control)
ACCAAT | 1.24 fold enrichment (6-mer frequency, TF over GST control)
TAACAC | 1.28 fold enrichment (6-mer frequency, TF over GST control)
TTAGGG | 1.18 fold enrichment (6-mer frequency, TF over GST control)
CTACAC | 1.39 fold enrichment (6-mer frequency, TF over GST control)
CTAGCT | 1.27 fold enrichment (6-mer frequency, TF over GST control)
ATCCAT | 1.17 fold enrichment (6-mer frequency, TF over GST control)
TAGTAC | 1.14 fold enrichment (6-mer frequency, TF over GST control)
TTTGAA | 1.15 fold enrichment (6-mer frequency, TF over GST control)
AACCTA | 1.08 fold enrichment (6-mer frequency, TF over GST control)
GATGTT | 1.51 fold enrichment (6-mer frequency, TF over GST control)
CCTTAG | 1.24 fold enrichment (6-mer frequency, TF over GST control)
CGCGCT | 1.14 fold enrichment (6-mer frequency, TF over GST control)
CATCTA | 1.07 fold enrichment (6-mer frequency, TF over GST control)
TCTATT | 1.37 fold enrichment (6-mer frequency, TF over GST control)
CTATTT | 1.57 fold enrichment (6-mer frequency, TF over GST control)
TTCAGG | 1.25 fold enrichment (6-mer frequency, TF over GST control)
GCTATA | 1.21 fold enrichment (6-mer frequency, TF over GST control)
CTCATT | 1.33 fold enrichment (6-mer frequency, TF over GST control)
CAATTT | 1.21 fold enrichment (6-mer frequency, TF over GST control)

The sequences below were run against T2, ETV7 (Homo sapiens, UniProt Q9Y603 1-341) in the same assay as above. Conditions: protein: recombinant; tags: N-terminal GST; dsDNA, one strand shown.
T2 sequence: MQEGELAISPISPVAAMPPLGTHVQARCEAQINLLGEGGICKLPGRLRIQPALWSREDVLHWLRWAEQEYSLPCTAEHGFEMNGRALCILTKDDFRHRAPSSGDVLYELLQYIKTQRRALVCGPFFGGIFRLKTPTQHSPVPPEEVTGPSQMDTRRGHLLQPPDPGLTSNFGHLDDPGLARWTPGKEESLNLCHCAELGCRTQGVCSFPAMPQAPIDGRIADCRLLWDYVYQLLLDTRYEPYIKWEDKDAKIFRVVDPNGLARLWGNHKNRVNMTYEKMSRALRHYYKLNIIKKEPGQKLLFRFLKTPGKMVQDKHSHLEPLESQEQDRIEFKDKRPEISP
In short: as §1

Sequence | binding signal
TCTTCG | 1.46 fold enrichment (6-mer frequency, TF over GST control)
GCTTTG | 1.44 fold enrichment (6-mer frequency, TF over GST control)
TCTCTG | 1.29 fold enrichment (6-mer frequency, TF over GST control)
TAAAAG | 1.19 fold enrichment (6-mer frequency, TF over GST control)
CCTTAA | 1.21 fold enrichment (6-mer frequency, TF over GST control)
CTTTTT | 1.37 fold enrichment (6-mer frequency, TF over GST control)
CTTCAA | 1.27 fold enrichment (6-mer frequency, TF over GST control)
ACTAAA | 1.24 fold enrichment (6-mer frequency, TF over GST control)
ATATCC | 2.25 fold enrichment (6-mer frequency, TF over GST control)
AATCTC | 1.2 fold enrichment (6-mer frequency, TF over GST control)
TACCCG | 1.43 fold enrichment (6-mer frequency, TF over GST control)
CCTGTT | 1.63 fold enrichment (6-mer frequency, TF over GST control)
TTTTCC | 1.78 fold enrichment (6-mer frequency, TF over GST control)
AAAACT | 1.29 fold enrichment (6-mer frequency, TF over GST control)
TAATAC | 1.11 fold enrichment (6-mer frequency, TF over GST control)
GACTTC | 2.2 fold enrichment (6-mer frequency, TF over GST control)
ATGGCA | 1.24 fold enrichment (6-mer frequency, TF over GST control)
TCCGAC | 1.43 fold enrichment (6-mer frequency, TF over GST control)
TTACAG | 1.22 fold enrichment (6-mer frequency, TF over GST control)
AATTTC | 1.74 fold enrichment (6-mer frequency, TF over GST control)

Sequence | binding signal
ACCAAT | 1.29 fold enrichment (6-mer frequency, TF over GST control)
TAACAC | 1.21 fold enrichment (6-mer frequency, TF over GST control)
TTAGGG | 1.06 fold enrichment (6-mer frequency, TF over GST control)
CTACAC | 1.25 fold enrichment (6-mer frequency, TF over GST control)
CTAGCT | 1.33 fold enrichment (6-mer frequency, TF over GST control)
ATCCAT | 1.11 fold enrichment (6-mer frequency, TF over GST control)
TAGTAC | 1.17 fold enrichment (6-mer frequency, TF over GST control)
TTTGAA | 1.17 fold enrichment (6-mer frequency, TF over GST control)
AACCTA | 1.03 fold enrichment (6-mer frequency, TF over GST control)
GATGTT | 1.21 fold enrichment (6-mer frequency, TF over GST control)
CCTTAG | 1.21 fold enrichment (6-mer frequency, TF over GST control)
CGCGCT | 1.14 fold enrichment (6-mer frequency, TF over GST control)
CATCTA | 1.21 fold enrichment (6-mer frequency, TF over GST control)
TCTATT | 1.11 fold enrichment (6-mer frequency, TF over GST control)
CTATTT | 1.66 fold enrichment (6-mer frequency, TF over GST control)
TTCAGG | 1.15 fold enrichment (6-mer frequency, TF over GST control)
GCTATA | 1.18 fold enrichment (6-mer frequency, TF over GST control)
CTCATT | 1.29 fold enrichment (6-mer frequency, TF over GST control)
CAATTT | 1.31 fold enrichment (6-mer frequency, TF over GST control)
